# Measured values as given in PubChem BioAssay (NCATS).
# Results filed as inconclusive are left out. Calls of active or inactive are those of the source. The call rests on the fitted dose curve; in most records, active means well fitted cell-killing curve with a large enough effect; inconclusive means small, poorly fitted or top-dose-only effect, or effect the other way; inactive means flat fitted curve, though single readings scatter.
# Test system: Tov112D
# Experiment: Primary qHTS to identify gynecologic anti-cancer compounds using libraries of approved drugs and bioactive compounds (AID 1345084); further: nearly all actives have a fitted effect of over 55% in size
# Settings: Gynecologic cancer cell panel viability, ATPlite luminescence, 48 h; series mostly up to 57.5 µM; activity change, negative = cytotoxicity: at the top concentration
# How it was run: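 Five-concentration response, 48 h; readout is ATP-driven luciferase luminescence.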
# On the % scale 0 is the no-effect control and ±100 the full control effect.
row,Structure (SMILES),"activity change, negative = cytotoxicity"
1,Cc1cn2cc(CC(=O)N3CCC4(CC3)CN(Cc3ccc(-n5nccn5)cc3Cl)C4)nc2s1,-2.09% (inactive)
2,O=C(OCC1=CC(Cl)C(O)C(OC(=O)c2ccccc2)C1O)c1ccccc1 (stereo not drawn),0.565% [at 25.3 µM] (inactive)
3,C=C1C(OC(C)=O)CCC2(C)CC3(O)OC(=O)C(C)=C3CC12 (stereo not drawn),-1.18% [at 38.5 µM] (inactive)
4,C=C1CC[C@@]2(OC1)O[C@H]1CC3C4CC=C5C[C@@H](O[C@@H]6O[C@@H](C)[C@H](O)[C@@H](O)[C@H]6O)C[C@@H](O[C@@H]6O[C@H](C)[C@H](O)[C@H](O)[C@H]6O[C@@H]6O[C@@H](C)[C@H](O)[C@@H](O)[C@H]6O)[C@]5(C)C4CC[C@]3(C)[C@H]1[C@@H]2C (stereo partly drawn),1.88% [at 11.6 µM] (inactive)
5,Cc1c(O)cc2c(c1O)COC1(O)CCCOC21 (stereo not drawn),-2.23% (inactive)
6,COc1cc(Nc2nc3c(s2)CCCC3c2ccccc2)ccc1-n1cnc(C)c1 (stereo not drawn),0.142% [at 11.6 µM] (inactive)
7,C/C=C1/[C@H](O[C@@H]2O[C@H](CO)[C@@H](O)[C@H](O)[C@H]2O)OC=C(C(=O)OC)[C@H]1CC(=O)OCCc1ccc(O)c(O)c1,-13.4% [at 25.3 µM] (inactive)
8,CC(=O)C1CCC(=O)N1Cc1ccccc1 (stereo not drawn),1.19% (inactive)
9,COc1cccc(Cn2ncc3c4sc(S(C)=O)cc4n(C)c3c2=O)c1 (stereo not drawn),11.3% (inactive)
10,O=S(=O)(O)c1ccc(Nc2ncnc3c2ncn3[C@@H]2O[C@H](CO)[C@@H](O)[C@H]2O)cc1,10.5% (inactive)
11,CC(C)c1ccc2c(c1)C(O)CC1C(C)(C(=O)O)CCCC21C (stereo not drawn),-14.5% [at 38.5 µM] (inactive)
12,CC1=C(C)C(=O)OC(C(C)C2C(O)CC3C4C5OC5C5(O)CC(OC6OC(CO)C(OC7OC(C)C(O)C(O)C7O)C(O)C6O)CC(O)C5(C)C4CCC32C)C1 (stereo not drawn),-2.16% [at 25.3 µM] (inactive)
13,CCc1cc(CC[C@]2(C3CCCC3)CC(O)=C(Cc3nc4nc(C)cc(C)n4n3)C(=O)O2)cc(CC)n1,4.99% (inactive)
14,C[C@@]1(C(=O)O)CCC[C@@]2(C)C3=CC[C@H]4C[C@@]3(CC[C@H]12)CC4(O)CO (stereo partly drawn),-1.01% [at 38.5 µM] (inactive)
15,C=C[C@H]1[C@H](O[C@@H]2O[C@H](CO)[C@@H](O)[C@H](O)[C@H]2O)OC=C(C(=O)OC)[C@H]1CCO,0.234% [at 38.5 µM] (inactive)
16,O=C(O)C1(c2ccc(-c3ccc(Cl)c(Cl)c3)c(F)c2)CC1,0.313% (inactive)
17,CC1=CCC2C(C)(C)CCCC2(C)C1CC12OC1C(O)C(CO)=CC2O (stereo not drawn),0.399% [at 38.5 µM] (inactive)
18,C[C@]12CCC[C@](C)(C(=O)O)C1[C@@H](O)[C@@H](O)C13CC(CCC12)C(CO)(O[C@@H]1O[C@H](CO)[C@@H](O)[C@H](O)[C@H]1O)C3 (stereo partly drawn),5.99% [at 25.3 µM] (inactive)
19,CC(=O)NC1CC(=O)C23C(=O)NC(Cc4c[nH]c5ccccc45)C2C(C)=C(C)C(O)C3/C=C/CC(C)/C=C(/C)C(O)C1O (stereo not drawn),8.34% [at 25.3 µM] (inactive)

row,Structure (SMILES),"activity change, negative = cytotoxicity"
1,C/C=C/C(=O)OC1/C=C/C(O)C(OC(C)=O)CCC(=O)OC1C (stereo not drawn),1.27% [at 38.5 µM] (inactive)
2,C/C=C/C=C/C1=C2C(=O)C3(C)C4C(C(=O)CC(O)/C=C/C)=C(O1)C1(C)C2C2(C)OC1(O)C4(C)OC23O (stereo not drawn),15.1% [at 25.3 µM] (inactive)
3,COC(=O)/C=C/c1ccc(O[C@@H]2O[C@H](CO)[C@@H](O)[C@H](O)[C@H]2O)cc1,9.61% [at 38.5 µM] (inactive)
4,CC(=O)OC1CC2C(C)(C)C(=O)C=CC2(C)C2CC(=O)C3=C(CCC3C3=CC(O)OC3=O)C12C (stereo not drawn),4.91% [at 25.3 µM] (inactive)
5,CC1CC2(O)OC(=O)C3=C2C(CCC3)[C@@]12C[C@@H](c1ccoc1)OC2=O (stereo partly drawn),-1.98% [at 38.5 µM] (inactive)
6,COc1c2c(c(C)c3c1C(=O)OC3)OC1(C)CC(O)C34OC(OC)(CCC3(C)C1C2)OC4(C)CO (stereo not drawn),2.19% [at 25.3 µM] (inactive)
7,C[C@@H]1O[C@@H](OC2C(O[C@H]3[C@H](O[C@H]4CC[C@@]5(C)C(CC[C@]6(C)C5CC=C5C7CC(C)(C)CC(O)[C@]7(C)CC[C@]56C)C4(C)C)O[C@H](C(=O)O)[C@@H](O)[C@@H]3O)OC(CO)C(O)C2O)[C@H](O)[C@H](O)[C@H]1O (stereo partly drawn),11.6% [at 11.6 µM] (inactive)
8,CN1CCN(C(=O)c2cc3cc(Cl)ccc3[nH]2)CC1,14.6% (inactive)
9,O=C1OC(c2ccc(O)cc2)C(O)=C1Cc1ccccc1 (stereo not drawn),-1.09% (inactive)
10,CC(O)C(O)/C=C/C=C/C(=O)O[C@@H]1C=C(C(=O)O)[C@](O)(CO)[C@@]2(C)CCCC(C)(C)[C@H]12 (stereo partly drawn),-4.02% [at 25.3 µM] (inactive)
11,CC1=CC2=C(C)C(=O)[C@](C)(O)[C@H](O)C2=CO1,-0.544% (inactive)
12,CCC(=O)OCC(=O)[C@@]1(OC(=O)CC)[C@@H](C)C[C@H]2[C@@H]3CCC4=CC(=O)C=C[C@]4(C)[C@@]3(F)[C@@H](O)C[C@@]21C,1.26% (inactive)
13,C=C1C[C@]23C[C@H]1CC[C@H]2[C@]1(C)CC[C@H](O)[C@@](C)(C(=O)O)[C@H]1[C@@H]3C(=O)O,-0.0431% [at 38.5 µM] (inactive)
14,CC(=O)OCC1OC(OC2COC(OC3COC(OC4C(OC5C(CO)OC(OC6CCC7(C)C(CCC8(C)C7CC=C7C9CC(C)(C)CCC9(C(=O)OC9OC(CO)C(O)C(O)C9OC9OCC(OC%10OCC(O)(CO)C%10O)C(O)C9O)C(O)CC78C)C6(C)C)C(O)C5O)OCC(O)C4O)C(O)C3O)C(O)C2O)C(OC(=O)/C=C/c2ccccc2)C(O)C1OC(C)=O (stereo not drawn),9.27% [at 6.55 µM] (inactive)
15,Cc1ccc(-c2c(-c3nn(C)c4ncnc(N5CC[C@H](N6CCCCC6)C5)c34)cnn2C)cc1,0.683% (inactive)
16,CC(C)NC(=O)c1ccc(C#Cc2ccncc2)cn1,2.12% (inactive)
17,CC(=O)OC1C(C)C2C(OC3OC(CO)C(O)C(O)C3O)OC=C(C(=O)O)C2C1OC(=O)c1ccccc1 (stereo not drawn),3.42% [at 25.3 µM] (inactive)
18,O=C(N[C@@H]1CC[C@@H](c2cccc(F)c2F)CN(CC(F)(F)F)C1=O)N1CCC(n2c(=O)[nH]c3ncccc32)CC1,-8.9% (inactive)
19,O=C(Nc1cc(-c2ccccc2)nn1-c1ccccc1)c1ccc([N+](=O)[O-])cc1,-0.893% (inactive)
